Data: PubChem BioAssay AID720597 (Broad Institute, 2013)
Results with a measured potency or affinity are listed apart.

Molecular target: NAD-dependent protein deacylase sirtuin-5, mitochondrial (Homo sapiens) (UniProt Q9NXA8)
Test: SIRT5 deacylase inhibitors, dose response, biochemical, fluorescence imaging, cherry-pick, set 6 (AID 720597);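 note: lower AMC signal can also come from blocking the trypsin step; 0% = median of neutral control wells and -100% = median of positive control wells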
Settings: Purified SirT5, succinyl-peptide-AMC/trypsin fluorescence; series mostly up to 15 µM; activity change, negative = inhibition: at the top concentration;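 active = fitted half-maximal dose no more than twice the top valid tested dose, for compounds that lower signal; inconclusive = fit invalid, or curve flat with activity between -70 and -30; inactive = potency past limit, curve flat within ±30, or signal increasing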

Chain of NAD-dependent protein deacylase sirtuin-5, mitochondrial (Homo sapiens) (Q9NXA8 whole entry, looked up): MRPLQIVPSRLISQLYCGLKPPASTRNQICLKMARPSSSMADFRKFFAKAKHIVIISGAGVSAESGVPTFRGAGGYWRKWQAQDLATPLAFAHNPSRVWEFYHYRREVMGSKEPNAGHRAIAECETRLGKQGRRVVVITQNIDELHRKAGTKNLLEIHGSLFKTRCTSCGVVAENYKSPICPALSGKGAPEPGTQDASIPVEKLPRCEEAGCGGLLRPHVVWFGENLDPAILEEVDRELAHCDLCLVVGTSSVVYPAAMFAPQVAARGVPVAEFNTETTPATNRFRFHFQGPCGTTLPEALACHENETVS

Activity change, negative = inhibition, inactive:
CO[C@@H]1CC[C@@H]2CCN(C)C(=O)C[C@H](c3ccccc3)CN(C)C(=O)c3cccc(C#N)c3OC[C@@H]1O2 -15.7%, CNC[C@@H]1Oc2ccc(NC(=O)Nc3ccc(F)cc3)cc2CC(=O)N([C@@H](C)CO)C[C@@H]1C 12.6%, C[C@@H]1CN([C@@H](C)CO)S(=O)(=O)c2ccc(C#Cc3ccccc3)cc2O[C@H]1CN(C)C(=O)C1CC1 5.11%, O=C(C[C@@H]1CC[C@@H]2[C@H](COC[C@@H](O)CN2Cc2ccc3c(c2)OCO3)O1)N1CCOCC1 -7.73%, C[C@@H]1CN([C@@H](C)CO)C(=O)c2cc(NS(=O)(=O)c3ccccc3)ccc2O[C@@H](C)CCCCO[C@@H]1CN(C)Cc1ccc(C(F)(F)F)cc1 16.1%, C[C@@H]1CN([C@@H](C)CO)C(=O)c2cc(NS(=O)(=O)c3ccccc3)ccc2O[C@@H](C)CCCCO[C@H]1CN(C)S(=O)(=O)c1ccc(Cl)cc1 -18.9%, C[C@@H]1CN([C@@H](C)CO)C(=O)c2cc(NC(=O)Cc3ccccc3)ccc2O[C@H]1CN(C)Cc1ccc(Oc2ccccc2)cc1 -15.5%, CCC(=O)N(C)C[C@@H]1[C@@H](c2ccc(-c3ccccc3F)cc2)[C@H](CO)N1C(C)=O -1.46%, COCC(=O)Nc1ccc2c(c1)OC[C@H](C)N(CC1CC1)C[C@@H](C)[C@@H](OC)CN(C)C2=O 13.3%, Cc1ccc(-c2ccc(C3[C@@H]4CN(S(=O)(=O)c5cccc(C)c5)C[C@H]3N4)cc2)cc1 (some centres undefined) -13.1%, C[C@@H]1CN([C@H](C)CO)S(=O)(=O)c2ccc(C#Cc3cccc(F)c3)cc2O[C@H]1CN(C)S(=O)(=O)c1ccccc1F 45.5%, C[C@@H]1CN([C@@H](C)CO)C(=O)c2cc(NC(=O)C3CC3)ccc2O[C@@H]1CN(C)S(=O)(=O)c1cn(C)cn1 0.617%, O=C(Cc1ccncc1)N[C@H]1CC[C@H](CCn2cc(-c3ccccc3F)nn2)O[C@@H]1CO 1.26%, CCCC#Cc1cnc2c(c1)C(=O)N([C@@H](C)CO)C[C@@H](C)[C@H](CN(C)S(=O)(=O)c1cccc(OC)c1)O2 11.7%, C[C@@H]1CN([C@@H](C)CO)S(=O)(=O)c2ccc(-c3cccc(F)c3)cc2O[C@@H]1CN(C)S(=O)(=O)c1ccc(F)cc1 -17.7%, C[C@H](O)C#Cc1ccc2c(c1)O[C@H](CN(C)Cc1ccc(-c3ccccc3)cc1)[C@H](C)CN([C@H](C)CO)S2(=O)=O -26.1%, CCCNC(=O)N1CC2(C1)[C@H](c1ccccc1)[C@H](CO)N2C(=O)C1CC1 -10.3%, CCCC(=O)Nc1ccc2c(c1)OC[C@@H](C)N(Cc1ccccc1)C[C@H](C)[C@H](OC)CN(C)C2=O -13%, COc1ccccc1NC(=O)N1CC(=O)N2[C@H](CO)[C@@H](c3ccc(C#CC4CC4)cc3)[C@H]2C1 -19.2%, CN(C)C(=O)c1cccc(-c2ccc([C@@H]3[C@H](CO)N4CCCCN(S(C)(=O)=O)C[C@@H]34)cc2)c1 -11.5%, COc1ccccc1-c1ccc2c(c1)O[C@@H](CN(C)Cc1ccc3c(c1)OCO3)[C@H](C)CN([C@@H](C)CO)S2(=O)=O 22%, O=C(CCN1CCCCC1)N[C@@H]1CC[C@@H](CC(=O)N2CCC(Cc3ccccc3)CC2)O[C@H]1CO 0.115%, Cc1noc(C)c1S(=O)(=O)N(C)C[C@@H]1Oc2ccc(NC(=O)Cn3cnnn3)cc2C(=O)N([C@@H](C)CO)C[C@@H]1C -12.8%, COc1ccc(S(=O)(=O)N(C)C[C@@H]2OCCCC[C@H](C)Oc3ccc(NS(=O)(=O)c4cccs4)cc3C(=O)N([C@@H](C)CO)C[C@H]2C)cc1 -24.6%, CC(C)NC(=O)Nc1ccc2c(c1)C(=O)N([C@@H](C)CO)C[C@H](C)[C@H](CN(C)C(=O)NC(C)C)OCCCC[C@@H](C)O2 7.8%, Cc1noc(C)c1S(=O)(=O)N(C)C[C@@H]1OCCCC[C@@H](C)Oc2ccc(NC(=O)Nc3cccc4ccccc34)cc2C(=O)N([C@H](C)CO)C[C@@H]1C -28%, CCN1[C@@H]2c3ccc(-c4ccccc4)c(=O)n3C[C@@H]2[C@@H](CO)[C@@H]1C(=O)NCc1ccccc1 -19.4%, COCCNC(=O)c1cc2c(c(-c3cccc(-c4cccc(F)c4)c3)n1)[C@H](CCO)N(S(=O)C(C)(C)C)C2 (some centres undefined) -23.3%, C[C@@H]1CN([C@@H](C)CO)S(=O)(=O)c2ccc(C#Cc3ccccc3F)cc2O[C@@H]1CN(C)C(=O)c1ccc2c(c1)OCO2 -22.3%
